Data reported in PubChem BioAssay AID1159580 (chemical genetic matrix, 2015).
Values joined by “and” are separate entries in the source; they are usually repeats but may differ in a detail not shown here. Equal values may be shown once. The whole screen tested about 5,500 compounds, of which about 2,000 (36%) were called active. Another 18% or so got no clear call; they are omitted. Cut-off read from the data, not from the text of the source: active = normalized growth mostly below about 0.91 (no sharp cut-off); inconclusive = no clear call, values can overlap the other calls; inactive = mostly above about 0.92. The list shows a part of the results.

Test: chemical genetic growth profiling, strain panel (AID 1159580);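 note: tested at 20 µM; growth read once vehicle control cultures reached saturation at 30 °C; 1 = growth at the plate median or of vehicle wells; lower values mean less growth of the strain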
Details: growth OD

Measured: normalized growth

COCCOC(=O)C1=C(C)NC(C)=C(C(=O)OC(C)C)C1c1cccc([N+](=O)[O-])c1 (stereo unspecified)
inactive: S. cerevisiae deletion strains, locus YJR075W, strain HOC1, hits give low values 1.01 | S. cerevisiae deletion strains, locus YKL009W, strain mrt4, hits give low values 0.967 | S. cerevisiae deletion strains, locus YKL068W, hits give low values 1 | S. cerevisiae deletion strains, locus YKL085W, strain MDH1 (second series), hits give low values 0.986 | S. cerevisiae deletion strains, locus YKL085W, strain MDH1, hits give low values 0.986 | S. cerevisiae deletion strains, locus YKL160W, strain elf1, hits give low values 1.02 | S. cerevisiae deletion strains, locus YKL190W, strain CNB1, hits give low values 0.997 | S. cerevisiae deletion strains, locus YKR001C, strain vps1, hits give low values 1.01 | S. cerevisiae deletion strains, locus YKR026C, strain gcn3, hits give low values 1.01 | S. cerevisiae deletion strains, locus YKR091W, strain srl3, hits give low values 0.995 | S. cerevisiae deletion strains, locus YLL001W, strain dnm1, hits give low values 1.01 | S. cerevisiae deletion strains, locus YLL026W, hits give low values 1 | S. cerevisiae deletion strains, locus YLL041C, strain sdh2, hits give low values 1.01 | S. cerevisiae deletion strains, locus YLR027C, strain aat2, hits give low values 1 | S. cerevisiae deletion strains, locus YLR039C, strain RIC1, hits give low values 1.02 | S. cerevisiae deletion strains, locus YLR058C, strain SHM2, hits give low values 1 | S. cerevisiae deletion strains, locus YLR102C, strain apc9, hits give low values 1.02 | S. cerevisiae deletion strains, locus YLR113W, strain HOG1, hits give low values 0.954 | S. cerevisiae deletion strains, locus YLR221C, strain rsa3, hits give low values 1 | S. cerevisiae deletion strains, locus YLR258W, strain gsy2, hits give low values 1.01 | S. cerevisiae deletion strains, locus YLR262C, strain YPT6 (second series), hits give low values 0.988 | S. cerevisiae deletion strains, locus YLR262C, strain YPT6, hits give low values 1.05 | S. cerevisiae deletion strains, locus YLR268W, strain sec22, hits give low values 0.993 | S. cerevisiae deletion strains, locus YLR320W, strain mms22, hits give low values 0.984 | S. cerevisiae deletion strains, locus YLR330W, strain CHS5, hits give low values 1.01 | S. cerevisiae deletion strains, locus YLR342W, strain FKS1 (second series), hits give low values 1.01 | S. cerevisiae deletion strains, locus YLR342W, strain FKS1, hits give low values 1.02 | S. cerevisiae deletion strains, locus YLR357W, strain rsc2, hits give low values 1.02 | S. cerevisiae deletion strains, locus YLR370C, strain arc18, hits give low values 1 | S. cerevisiae deletion strains, locus YLR371W, strain rom2, hits give low values 1.01 | S. cerevisiae deletion strains, locus YLR384C, strain iki3, hits give low values 1.02 | S. cerevisiae deletion strains, locus YLR418C, strain cdc73, hits give low values 0.974 | S. cerevisiae deletion strains, locus YML016C, strain PPZ1, hits give low values 1 | S. cerevisiae deletion strains, locus YML032C, strain rad52, hits give low values 1.01 | S. cerevisiae deletion strains, locus YML120C, strain ndi1, hits give low values 1.03 | S. cerevisiae deletion strains, locus YML124C, strain tub3, hits give low values 1.01 | S. cerevisiae deletion strains, locus YMR058W, strain fet3, hits give low values 1.02 | S. cerevisiae deletion strains, locus YMR078C, strain ctf18, hits give low values 1.02 | S. cerevisiae deletion strains, locus YMR125W, strain sto1, hits give low values 1.06 | S. cerevisiae deletion strains, locus YMR129W, hits give low values 1.01 | S. cerevisiae deletion strains, locus YMR205C, strain PFK2, hits give low values 0.979 | S. cerevisiae deletion strains, locus YMR223W, strain ubp8, hits give low values 1.01 | S. cerevisiae deletion strains, locus YMR231W, strain pep5, hits give low values 1.01 | S. cerevisiae deletion strains, locus YMR263W, strain SAP30, hits give low values 1 and 1.01 | S. cerevisiae deletion strains, locus YMR307W, strain GAS1, hits give low values 1.02 and 1.01 | S. cerevisiae deletion strains, locus YNL067W, strain RPL9B, hits give low values 0.997 | S. cerevisiae deletion strains, locus YNL071W, strain lat1, hits give low values 0.998 | S. cerevisiae deletion strains, locus YNL128W, strain TEP1, hits give low values 1.01 | S. cerevisiae deletion strains, locus YNL153C, strain GIM3, hits give low values 1 | S. cerevisiae deletion strains, locus YNL175C, strain NOP13, hits give low values 0.962 | S. cerevisiae deletion strains, locus YNL183C, strain NPR1, hits give low values 0.93 | S. cerevisiae deletion strains, locus YNL197C, strain WHI3, hits give low values 0.99 | S. cerevisiae deletion strains, locus YNL209W, strain ssb2, hits give low values 1 | S. cerevisiae deletion strains, locus YNL224C, strain SQS1, hits give low values 1.01 | S. cerevisiae deletion strains, locus YNL233W, strain BNI4, hits give low values 1 | S. cerevisiae deletion strains, locus YNL248C, strain rpa49, hits give low values 1.03 | S. cerevisiae deletion strains, locus YNL250W, strain rad50, hits give low values 1.02 | S. cerevisiae deletion strains, locus YNL271C, strain bni1, hits give low values 1.01 | S. cerevisiae deletion strains, locus YNL298W, strain CLA4, hits give low values 1 | S. cerevisiae deletion strains, locus YNL307C, strain MCK1, hits give low values 1.01 | S. cerevisiae deletion strains, locus YNL322C, strain KRE1 (second series), hits give low values 1 | S. cerevisiae deletion strains, locus YNL322C, strain KRE1, hits give low values 1.01 | S. cerevisiae deletion strains, locus YNR049C, strain mso1, hits give low values 0.993 | S. cerevisiae deletion strains, locus YNR052C, strain pop2, hits give low values 1.01 | S. cerevisiae deletion strains, locus YOL006C, strain TOP1, hits give low values 1.01 | S. cerevisiae deletion strains, locus YOL012C, strain htz1 1.04 | S. cerevisiae deletion strains, locus YOL147C, strain pex11, hits give low values 1.01 | S. cerevisiae deletion strains, locus YOR001W, strain rrp6, hits give low values 1 | S. cerevisiae deletion strains, locus YOR061W, strain CKA2, hits give low values 0.999 | S. cerevisiae deletion strains, locus YOR069W, strain VPS5, hits give low values 1.01 | S. cerevisiae deletion strains, locus YOR070C, strain gyp1, hits give low values 1.02 | S. cerevisiae deletion strains, locus YOR080W, strain dia2, hits give low values 1.01 | S. cerevisiae deletion strains, locus YOR083W, strain WHI5 (second series), hits give low values 0.986 | S. cerevisiae deletion strains, locus YOR083W, strain WHI5, hits give low values 0.974 | S. cerevisiae deletion strains, locus YOR106W, strain vam3, hits give low values 1 | S. cerevisiae deletion strains, locus YOR136W, strain idh2, hits give low values 1.01 | S. cerevisiae deletion strains, locus YOR144C, strain elg1, hits give low values 1.01 | S. cerevisiae deletion strains, locus YOR184W, strain ser1, hits give low values 1.01 | S. cerevisiae deletion strains, locus YOR231W, strain MKK1, hits give low values 0.935 | S. cerevisiae deletion strains, locus YOR265W, strain rbl2, hits give low values 0.999 | S. cerevisiae deletion strains, locus YOR270C, strain vph1, hits give low values 0.92 | S. cerevisiae deletion strains, locus YOR290C, strain snf2, hits give low values 1.03 | S. cerevisiae deletion strains, locus YOR316C, strain cot1, hits give low values 1.01 | S. cerevisiae deletion strains, locus YPL051W, strain arl3, hits give low values 1.01 | S. cerevisiae deletion strains, locus YPL055C, strain LGE1, hits give low values 1 and 1.02 | S. cerevisiae deletion strains, locus YPL078C, strain atp4, hits give low values 1.03 | S. cerevisiae deletion strains, locus YPL106C, strain sse1, hits give low values 1.08 | S. cerevisiae deletion strains, locus YPL240C, strain hsp82, hits give low values 1.02 | S. cerevisiae deletion strains, locus YPL241C, strain CIN2, hits give low values 0.985 | S. cerevisiae deletion strains, locus YPL256C, strain CLN2, hits give low values 0.955 | S. cerevisiae deletion strains, locus YPR119W, strain clb2, hits give low values 1.01 | S. cerevisiae deletion strains, locus YPR141C, strain kar3, hits give low values 1.02 | S. cerevisiae deletion strains, locus YPR163C, strain tif3, hits give low values 1.01 | S. cerevisiae deletion strains, locus YPR167C, strain met16, hits give low values 1.01 | S. cerevisiae deletion strains, strain wtn01, hits give low values 1 | S. cerevisiae strains, strain wild type, hits give low values 1
